Records with an inconclusive call do not appear. Entries that show only a call come without a potency. Active and inactive are the calls of the source. The call rests on the fitted dose curve; in most records, active means well fitted inhibition curve with a large enough effect; inconclusive means small, poorly fitted or top-dose-only effect; inactive means no such curve, though single readings can be large or run the other way.
Potency means the concentration at half of the fitted maximal effect.

The nature of the assay: qHTS for Inhibitors of ATXN expression: Validation (AID 588378). Further: nearly all actives have a fitted effect of over 75% in size. To be noted: cell-based ATXN2 expression reporter assay, luminescence; series mostly up to 57.1 µM. The source says: Spinocerebellar ataxia type 2 (SCA2) is a multisystem neurodegenerative disease caused by a dominantly-acting mutation leading to expansion of a polyQ domain in the ataxin-2 protein (ATXN2). SCA2 patients develop progressive ataxia and later lose function in other neuronal systems. Prominent parkinsonian signs develop in some patients. Similar to many neurodegenerative disorders, no symptomatic or disease-modifying treatments are known.
The primary objective of project is to identify compounds inhibiting ATXN2 expression and to test them for efficacy in SCA2 mouse models. To this end, in a collaboration between Dr. Daniel Scoles and scientists at NCGC, a cell-based assay adapted to high-throughput screening has been developed to screen the NIH Molecular Libraries Small Molecule Repository (MLSMR).
NIH Chemical Genomics Center [NCGC]
NIH Molecular Libraries Probe Centers Network [MLPCN]
Assay Submitter (PI): Stefan Pulst and Daniel Scoles, University of Utah
4 ul of HEK293-ATXN2-FFLuc cell suspension (TBD cells/microL in phenol-red free DMEM) are dispensed into Greiner white solid bottom 1536-well assay plates, yielding a final well density of TBD cells/well. Plates are incubated for 2 hrs at 37 degrees C in 5% humidified CO2 to allow cell attachment. Compounds are then transferred via Kalypsys pin tool equipped with 1536-pin array (10nl slotted pins, V&P Scientific, San Diego, CA). In addition, duplicate serial dilutions of the control compounds ChemBridge 5553825, a previously identified ATXN2 expression inhibitor, and a known luciferase inhibitor, are pin-transferred. After incubation at 37 degrees C in 5% humidified CO2 for 24 hrs, CellTiter-Fluor reagent (1 ul) (Promega, Madison, WI) is then added and plates are incubated for 30 minutes, before being transferred to a ViewLux high-throughput CCD imager (PerkinElmer), wherein single end-point fluorescence measurements are acquired using the 405 nm excitation/525 nm emission filter set to assess cell viability. Next, Bright-Glo luciferase substrate detection reagent (3 ul) (Promega, Madison, WI) is added to each well and incubated for an additional 5 minutes. Luminescence is then measured on the ViewLux imager equipped with a clear emission filter using a 2 sec exposure.
A general note: In qHTS, concentration-response curves come from the screen itself.
As to `Cc1cc2c(C(C)C)c(O)c(O)c(C=O)c2c(O)c1-c1c(C)cc2c(C(C)C)c(O)c(O)c(C=O)c2c1O`, the Potency is 7.08 µM (active).

In the case of `Cc1cccc(C)c1NC(=O)CN1CCCC1=O`, the Potency entry was “inactive”.

As to `CC(=O)[C@H]1CC[C@H]2[C@@H]3CC[C@H]4C[C@H](O)CC[C@]4(C)[C@H]3C(=O)C[C@]12C`, the Potency entry is “inactive”.

Turning to `CCCN1CCC[C@@H]2Cc3nc(N)ncc3C[C@H]21`, the Potency result was “inactive”.

Regarding `CC(O)(CS(=O)(=O)c1ccc(F)cc1)C(=O)Nc1ccc(C#N)c(C(F)(F)F)c1` (stereo unspecified), the Potency result was “inactive”.

On to `Cc1ncc(CNC(=O)N(CCCl)N=O)c(N)n1`, for which the Potency result was “inactive”.

Take `O=C1NCN(c2ccccc2)C12CCN(CC1COc3ccccc3O1)CC2` (stereo unspecified): the Potency result is “inactive”.

Take `COc1ccc(C(CN(C)C)C2(O)CCCCC2)cc1` (stereo unspecified): the Potency entry is “inactive”.

Consider `CC(=O)[C@H]1CC[C@H]2[C@@H]3CC[C@H]4C[C@](C)(O)CC[C@]4(C)[C@H]3CC[C@]12C`, for which the Potency entry was “inactive”.

`NCC(O)c1ccc(O)cc1` (stereo unspecified): the Potency entry was “inactive”.

`CC[C@@H](CO)NC(=O)[C@@H]1C=C2c3cccc4c3c(cn4C)C[C@H]2N(C)C1`: the Potency entry was “inactive”.

With `C[C@@H]1O[C@@H](O[C@H]2C[C@@H](O)[C@]3(CO)[C@H]4[C@H](O)C[C@]5(C)[C@@H](C6=CC(=O)OC6)CC[C@]5(O)[C@@H]4CC[C@]3(O)C2)[C@H](O)[C@H](O)[C@H]1O`, the Potency result is “inactive”.

Regarding `CNCC(O)c1ccc(O)cc1` (stereo unspecified), the Potency entry is “inactive”.

As for `NCC1(CC(=O)O)CCCCC1`, the Potency result is “inactive”.

Take `NCC(CC(=O)O)c1ccc(Cl)cc1` (stereo unspecified): the Potency result was “inactive”.

Consider `CNCCC(Oc1ccc(C(F)(F)F)cc1)c1ccccc1` (stereo unspecified), for which the Potency is 14.1 µM (active).

Consider `Cc1ccc(S(=O)(=O)N[C@@H](CCCCN)C(=O)CCl)cc1`, for which the Potency entry was “inactive”.

`Cc1cccc(C)c1NC1=NCCCS1`: the Potency entry is “inactive”.

On to `CCCN1CCC[C@@H]2Cc3[nH]ncc3C[C@H]21`, for which the Potency entry is “inactive”.

As to `CC(C)=CCOc1c2occc2cc2ccc(=O)oc12`, the Potency entry is “inactive”.

Consider `CCCC(C)(COC(N)=O)COC(=O)NC(C)C` (stereo unspecified), for which the Potency entry was “inactive”.

Turning to `CC[C@@H](CO)NC(=O)[C@@H]1C=C2c3cccc4[nH]cc(c34)C[C@H]2N(C)C1`, the Potency result is “inactive”.

For the molecule `Nc1ccncc1`, the Potency entry is “inactive”.

As for `O=c1[nH]c2ccccc2n1C1CCN(CCCC(c2ccc(F)cc2)c2ccc(F)cc2)CC1`, the Potency result is “inactive”.

As for `Fc1ccc(C(OCCN2CCN(CCCc3ccccc3)CC2)c2ccc(F)cc2)cc1`, the Potency was 20 µM (active).

`Cc1c(OCC(F)(F)F)ccnc1CS(=O)c1nc2ccccc2[nH]1` (stereo unspecified): the Potency result was “inactive”.

For the molecule `c1ccc(C2CC2)c(OCC2=NCCN2)c1`, the Potency entry is “inactive”.

For the molecule `COc1ccccc1N1CCNCC1`, the Potency entry was “inactive”.

On to `NN=C(N)N`, for which the Potency result is “inactive”.

Take `N#CC(C#N)=Cc1ccc(O)c(O)c1`: the Potency entry is “inactive”.

In the case of `CCC1(C2=NCCN2)Cc2ccccc2O1` (stereo unspecified), the Potency entry was “inactive”.

(Values after PubChem BioAssay (NCATS).)
